# In the supplement of paper PMC8728848:
# The entries come from a sample that favours the strongest signals as a whole.
# Assays:
# Test in all cases: glycan array binding signal (z-score within array); higher = stronger binding
# Settings in all cases: glycan notation: IUPAC condensed, linker removed
# [1] = target: Fuc(a1-2)Gal(b1-3)GlcNAc(b1-3)[Gal(b1-4)GlcNAc(b1-6)]Gal(b1-4)Glc
# Method in brief: (§1)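 Columns mapping to the same glycan were averaged after glycan names were converted to IUPAC-condensed notation. The data come from 3228 arrays in the Consortium for Functional Glycomics database, limited to those with an available protein sequence. Binding is reported as a within-array Z-score averaged across arrays of one protein sequence and across linkers.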
# [2] = target: Fuc(a1-2)Gal(b1-4)[Fuc(a1-3)]GlcNAc(b1-2)[Fuc(a1-2)Gal(b1-4)[Fuc(a1-3)]GlcNAc(b1-4)]Man(a1-3)[Fuc(a1-2)Gal(b1-4)[Fuc(a1-3)]GlcNAc(b1-2)Man(a1-6)]Man(b1-4)GlcNAc(b1-4)GlcNAc
# Method in brief: as §1
# [3] = target: Fuc(a1-2)[Gal(a1-3)]Gal(b1-3)GalNAc
# Method in brief: as §1
# [4] = target: Fuc(a1-2)[Gal(a1-3)]Gal(b1-3)GalNAc(b1-3)Gal(a1-4)Gal(b1-4)Glc
# Method in brief: as §1
# [5] = target: Fuc(a1-2)[GalNAc(a1-3)]Gal(b1-3)GlcNAc(b1-2)Man(a1-3)[Fuc(a1-2)[GalNAc(a1-3)]Gal(b1-3)GlcNAc(b1-2)Man(a1-6)]Man(b1-4)GlcNAc(b1-4)GlcNAc
# Method in brief: as §1
# [6] = target: Fuc(a1-2)[GalNAc(a1-3)]Gal(b1-4)GlcNAc(b1-2)Man(a1-3)[Fuc(a1-2)[GalNAc(a1-3)]Gal(b1-4)GlcNAc(b1-2)Man(a1-6)]Man(b1-4)GlcNAc(b1-4)GlcNAc
# Method in brief: as §1
# [7] = target: Fuc(a1-3)[Gal(b1-4)]GlcNAc(b1-3)GalNAc
# Method in brief: as §1
# [8] = target: Fuc(a1-3)[Gal(b1-4)]GlcNAc(b1-6)GalNAc
# Method in brief: as §1
# [9] = target: Fuc(a1-3)[Gal3S(b1-4)]GlcNAc
# Method in brief: as §1
# Fuc(a1-4)GlcNAc = target: Fuc(a1-4)GlcNAc
# Method in brief: as §1
# Gal(a1-2)Gal = target: Gal(a1-2)Gal
# Method in brief: as §1
# Gal(a1-3)Gal = target: Gal(a1-3)Gal
# Method in brief: as §1
# Gal(a1-3)Gal(b1-3)GlcNAc = target: Gal(a1-3)Gal(b1-3)GlcNAc
# Method in brief: as §1
# [10] = target: Gal(a1-3)Gal(b1-3)GlcNAc(b1-2)Man(a1-3)[Gal(a1-3)Gal(b1-3)GlcNAc(b1-2)Man(a1-6)]Man(b1-4)GlcNAc(b1-4)GlcNAc
# Method in brief: as §1
# Gal(a1-3)Gal(b1-4)Glc = target: Gal(a1-3)Gal(b1-4)Glc
# Method in brief: as §1
# [11] = target: Gal(b1-3)GalNAc(b1-4)Gal(b1-4)Glc
# Method in brief: as §1
# [12] = target: Gal(b1-3)GlcNAc(b1-3)Gal(b1-4)GlcNAc
# Method in brief: as §1
# [13] = target: Gal(b1-4)GlcNAc(b1-2)Man(a1-3)[GlcNAc(b1-2)Man(a1-6)]Man(b1-4)GlcNAc(b1-4)GlcNAc
# Method in brief: as §1
# [14] = target: Gal(b1-4)GlcNAc(b1-2)Man(a1-3)[GlcNAc(b1-4)][Gal(b1-4)GlcNAc(b1-2)Man(a1-6)]Man(b1-4)GlcNAc(b1-4)GlcNAc
# Method in brief: as §1
# [15] = target: Gal(b1-4)GlcNAc(b1-2)Man(a1-6)Man(b1-4)GlcNAc(b1-4)GlcNAc
# Method in brief: as §1
# [16] = target: Gal(b1-4)GlcNAc(b1-2)Man(a1-6)[Man(a1-3)]Man(b1-4)GlcNAc(b1-4)GlcNAc
# Method in brief: as §1
# [17] = target: Gal(b1-4)GlcNAc(b1-2)[Gal(b1-4)GlcNAc(b1-6)]Man(a1-6)[GlcNAc(b1-4)][Gal(b1-4)GlcNAc(b1-2)Man(a1-3)]Man(b1-4)GlcNAc(b1-4)GlcNAc
# Method in brief: as §1
# [18] = target: Gal(b1-4)GlcNAc(b1-3)Gal(b1-4)GlcNAc(b1-2)[Gal(b1-4)GlcNAc(b1-3)Gal(b1-4)GlcNAc(b1-6)]Man(a1-6)[Gal(b1-4)GlcNAc(b1-3)Gal(b1-4)GlcNAc(b1-2)Man(a1-3)]Man(b1-4)GlcNAc(b1-4)GlcNAc
# Method in brief: as §1
# [19] = target: Gal(b1-4)GlcNAc(b1-3)Gal(b1-4)GlcNAc(b1-2)[Gal(b1-4)GlcNAc(b1-3)Gal(b1-4)GlcNAc(b1-6)]Man(a1-6)[Gal(b1-4)GlcNAc(b1-3)Gal(b1-4)GlcNAc(b1-2)Man(a1-3)]Man(b1-4)GlcNAc(b1-4)[Fuc(a1-6)]GlcNAc
# Method in brief: as §1
# [20] = target: Gal(b1-4)GlcNAc(b1-3)Gal(b1-4)GlcNAc(b1-3)Gal(b1-4)GlcNAc(b1-3)Gal(b1-4)GlcNAc(b1-3)Gal(b1-4)GlcNAc(b1-2)[Gal(b1-4)GlcNAc(b1-3)Gal(b1-4)GlcNAc(b1-3)Gal(b1-4)GlcNAc(b1-3)Gal(b1-4)GlcNAc(b1-3)Gal(b1-4)GlcNAc(b1-6)]Man(a1-6)[Gal(b1-4)GlcNAc(b1-3)Gal(b1-4)GlcNAc(b1-3)Gal(b1-4)GlcNAc(b1-3)Gal(b1-4)GlcNAc(b1-3)Gal(b1-4)GlcNAc(b1-2)Man(a1-3)]Man(b1-4)GlcNAc(b1-4)[Fuc(a1-6)]GlcNAc
# Method in brief: as §1
# [21] = target: Gal3S(b1-4)[Fuc(a1-3)]GlcNAc
# Method in brief: as §1
binder,measurement,setting,value
rEtpA (Escherichia coli) (protein) MNRIYKLKFDKRRNELVVVSEITTGVGNAKATGSVEGEKSPRRGVRAMALSLLSGMMIMAHPAMSANLPTGGQIVAGSGSIQTPSGNQMNIHQNSQNMVANWNSFDIGKGNTVQFDQPSSSAVALNRVVGGGESQIMGNLKANGQVFLVNPNGVLFGEGASVSTSGFVASTRDIKNDDFMNRRYTFSGGQKAGAAIVNQGELTTNAGGYIVLAADRVSNSGTIRTPGGKTVLAASERITLQLDNGGLMSVQVTGDVVNALVENRGLVSARDGQVYLTALGRGMLMNTVLNVSGVVEASGMHRQDGNIVLDGGDSGVVHLSGTLQADNASGQGGKVVVQGKNILLDKGSNITATGGQGGGEVYVGGGWQGKDSNIRNADKVVMQGGARIDVSATQQGNGGTAVLWSDSYTNFHGQISAKGGETGGNGGRVETSSHGNLQAFGTVSASAKKGKAGNWLLDSADITIVNGSNVSKTETTQSPPHTQFAPTAAGSAVSNTSINNRLNNGTSVTILTHRTRTGTAQGGNITVNAAINKSNGSDVNLTLQAGGNITVNNSITSTEGKLNVNLSGARTSNGSITISNNANITTNGGDITVGTTNTSNRVNISINNTTLNASNGNIQLTGTGTDSGILFAGNNRLTASNIALTGNSTSGNAINLTGTATLNATNNITLTGSSTSGNAINLKGNNTLTASNITLTGESTSGNAINLTDTTGTTTLNATNNITMQGTRVQIKHSNITAGNFALNATVAGSEISNTTLTATNNINLAAKTNSASSGVYLKDARITSTNGSITANGTATANGKATHLDGNVTLNASNGRIKLTGNGHGSASGILFAGNNRLTASNIALTGNSTSGNAINLTGTATLNATNDITLTGSSTSGNAINLTGTATLNATNNITLTGSSTSGNAINLKGNNTLTASNITLTGESTSGNAINLTDTTGTTTLNATNNITMQGTRVQIKHSNITAGNFALNATVAGSEISNTTLTATNNINLAAKTNSASSGVYLKDARITSTNGSITANGTATANGKATHLDGNVTLNASNGRIKLTGNGHGSASGILFAGNNRLTASNIALTGNSTSGNAINLTGTATLNATNDITLTGSSTSGNAINLTGTATLNATNNITLTGSSTSGNAINLKGNNTLTASNITLTGESTSGNAINLTDTTGTTTLNATNNITMQGTRVQIKHSNITAGNFALNATVAGSEISNTTLTATNNINLAAKTNSASSGVYLKDARITSTNGSITANGTATANGKATHLDGNVTLNASNGRIKLTGNGHGSASGILFAGNNRLTASNIALTGNSTSGNAINLTGTATLNATNDITLTGSSTSGNAINLTGTATLNATNNITLTGSSTSGNAINLKGNNTLTASNITLTGESTSGNAINLTDTTGTTTLNATNNITMQGTRVQIKHSNITAGNFALNATVAGSEISNTTLTATNNINLAAKTNSASSGVYLKDARITSTNGSITTNGTATANGKATHLDGNVTLNASNGRIKLTGNGHGSASGILFAGNNRLTASNIALTGNSTSGNAINLTGTATLNATNDITLTGSSTSGNAINLTGTATLNATNNITLTGSSTSGNAINLKGNNTLTASNITLTGESTSGNAINLTDTTGTTTLNATNNITMQGTRVQIKHSNITAGNFALNATVAGSEISNTTLTATNNINLAAKTNSASSGVYLKDARITSTNGSITANGTAPANDNATYLDGNVTLNASNGSIKLTGNGNGSTSGILFAGNNTLTASNITLTGNSEVYWQKLGPEQKLISEEDLNSAVDHHHHHH,glycan array binding signal (z-score),[1],-0.058
same,glycan array binding signal (z-score),[2],-0.225
same,glycan array binding signal (z-score),[3],0.413
same,glycan array binding signal (z-score),[4],-0.241
same,glycan array binding signal (z-score),[5],-0.328
same,glycan array binding signal (z-score),[6],-0.09
same,glycan array binding signal (z-score),[7],-0.358
same,glycan array binding signal (z-score),[8],-0.192
same,glycan array binding signal (z-score),[9],-0.102
same,glycan array binding signal (z-score),Fuc(a1-4)GlcNAc,2.8
same,glycan array binding signal (z-score),Gal(a1-2)Gal,0.054
same,glycan array binding signal (z-score),Gal(a1-3)Gal,2.11
same,glycan array binding signal (z-score),Gal(a1-3)Gal(b1-3)GlcNAc,1.87
same,glycan array binding signal (z-score),[10],0.182
same,glycan array binding signal (z-score),Gal(a1-3)Gal(b1-4)Glc,-0.179
same,glycan array binding signal (z-score),[11],-0.272
same,glycan array binding signal (z-score),[12],-0.457
same,glycan array binding signal (z-score),[13],-0.408
same,glycan array binding signal (z-score),[14],-0.274
same,glycan array binding signal (z-score),[15],-0.376
same,glycan array binding signal (z-score),[16],0.021
same,glycan array binding signal (z-score),[17],-0.309
same,glycan array binding signal (z-score),[18],-0.106
same,glycan array binding signal (z-score),[19],-0.356
same,glycan array binding signal (z-score),[20],-0.351
same,glycan array binding signal (z-score),[21],-0.202
